Assay results reported in PubChem BioAssay AID1159580 (chemical genetic matrix, 2015).
Screen size: about 5,500 compounds; about 2,000 (36%) were called active. Inconclusive results (about 18%) are left out. No stated cut-off is given here; in the data, active means normalized growth mostly below about 0.91 (no sharp cut-off); inconclusive means no clear call, values can overlap the other calls; inactive means mostly above about 0.92. This is one part of the list.

Experiment: chemical genetic growth profiling, strain panel (AID 1159580);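 further: tested at 20 µM; growth read once vehicle control cultures reached saturation at 30 °C; 1 = growth at the plate median or of vehicle wells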
Conditions: S. cerevisiae deletion strains, growth OD

Measured: normalized growth

O=c1[nH]c(=O)c2nc3ccccc3nc2[nH]1
inactive: locus YAL040C, strain CLN3, stronger effect = lower value 0.979 | locus YER002W, strain NOP16, stronger effect = lower value 1 | locus YGR078C, strain PAC10, stronger effect = lower value 1.01 | locus YMR307W, strain GAS1, stronger effect = lower value 0.994 | locus YNL153C, strain GIM3, stronger effect = lower value 1.01 | locus YNL175C, strain NOP13, stronger effect = lower value 0.98 | locus YNL197C, strain WHI3, stronger effect = lower value 0.971 | locus YNL224C, strain SQS1, stronger effect = lower value 0.999 | locus YOR083W, strain WHI5 (second series), stronger effect = lower value 0.997 | locus YPL241C, strain CIN2, stronger effect = lower value 1

O=[N+]([O-])c1ccc(-c2noc(-c3ccno3)n2)o1
active: locus YAR019C, strain CDC15, stronger effect = lower value 0.0919 | locus YBL105C, strain PKC1, stronger effect = lower value 0.118 | locus YBR135W, strain CKS1, stronger effect = lower value 0.133 | locus YBR136W, strain MEC1, stronger effect = lower value 0.119 | locus YBR160W, strain CDC28, stronger effect = lower value 0.121 | locus YDL017W, strain CDC7, stronger effect = lower value 0.122 | locus YDL028C, strain MPS1, stronger effect = lower value 0.128 | locus YDL101C, strain DUN1, stronger effect = lower value 0.143 | locus YDL108W, strain KIN28, stronger effect = lower value 0.123 | locus YDL132W, strain cdc53, stronger effect = lower value 0.106 | locus YDL214C, strain PRR2, stronger effect = lower value 0.103 | locus YDR052C, strain DBF4, stronger effect = lower value 0.129 | locus YDR054C, strain cdc34, stronger effect = lower value 0.108 | locus YDR226W, strain ADK1, stronger effect = lower value 0.113 | locus YDR477W, strain SNF1, stronger effect = lower value 0.102 | locus YER123W, strain YCK3, stronger effect = lower value 0.113 | locus YER133W, strain GLC7, stronger effect = lower value 0.102 | locus YFL009W, strain cdc4, stronger effect = lower value 0.109 | locus YFL029C, strain CAK1, stronger effect = lower value 0.0982 | locus YFR003C, strain YPI1, stronger effect = lower value 0.126 | locus YFR019W, strain FAB1, stronger effect = lower value 0.104 | locus YFR028C, strain CDC14, stronger effect = lower value 0.0999 | locus YGR040W, strain KSS1, stronger effect = lower value 0.107 | locus YGR052W, strain FMP48, stronger effect = lower value 0.123 | locus YGR092W, strain DBF2, stronger effect = lower value 0.106 | locus YHR030C, strain SLT2, stronger effect = lower value 0.135 | locus YHR079C, strain IRE1, stronger effect = lower value 0.171 | locus YHR082C, strain KSP1, stronger effect = lower value 0.143 | locus YHR205W, strain SCH9, stronger effect = lower value -0.000394 | locus YIL147C, strain SLN1, stronger effect = lower value 0.129 | locus YJL095W, strain BCK1, stronger effect = lower value 0.141 | locus YJL128C, strain PBS2, stronger effect = lower value 0.117 | locus YJL157C, strain FAR1, stronger effect = lower value 0.107 | locus YJR016C, strain ILV3, stronger effect = lower value 0.0915 | locus YJR066W, strain TOR1 (second series), stronger effect = lower value 0.0932 | locus YJR066W, strain TOR1, stronger effect = lower value 0.125 | locus YKL048C, strain ELM1, stronger effect = lower value 0.115 | locus YKL067W, strain YNK1, stronger effect = lower value 0.0963 | locus YKL101W, strain HSL1, stronger effect = lower value 0.106 | locus YKL193C, strain SDS22, stronger effect = lower value 0.0909 | locus YKL203C, strain TOR2, stronger effect = lower value 0.104 | locus YLR113W, strain HOG1, stronger effect = lower value 0.2 | locus YLR133W, strain CKI1, stronger effect = lower value 0.0997 | locus YLR403W, strain SFP1, stronger effect = lower value 0.00715 | locus YML070W, strain DAK1, stronger effect = lower value 0.1 | locus YMR001C, strain CDC5, stronger effect = lower value 0.093 | locus YMR205C, strain PFK2 (second series), stronger effect = lower value 0.0958 | locus YMR277W, strain FCP1, stronger effect = lower value 0.0929 | locus YNL006W, strain LST8, stronger effect = lower value 0.104 | locus YNL020C, strain ARK1, stronger effect = lower value 0.101 | locus YNL161W, strain CBK1, stronger effect = lower value 0.103 | locus YNL183C, strain NPR1, stronger effect = lower value 0.138 | locus YNL207W, strain RIO2, stronger effect = lower value 0.0962 | locus YNL222W, strain SSU72, stronger effect = lower value 0.1 | locus YNL307C, strain MCK1 (second series), stronger effect = lower value 0.11 | locus YOL078W, strain AVO1, stronger effect = lower value 0.0939 | locus YOL136C, strain PFK27, stronger effect = lower value 0.124 | locus YOR061W, strain CKA2, stronger effect = lower value 0.0948 | locus YOR119C, strain RIO1, stronger effect = lower value 0.112 | locus YOR231W, strain MKK1, stronger effect = lower value 0.14 | locus YOR329C, strain SCD5, stronger effect = lower value 0.104 | locus YPL031C, strain PHO85, stronger effect = lower value 0.112 | locus YPL153C, strain RAD53, stronger effect = lower value 0.0949 | locus YPL204W, strain HRR25, stronger effect = lower value 0.106 | locus YPL209C, strain IPL1, stronger effect = lower value 0.105 | locus YPL256C, strain CLN2, stronger effect = lower value 0.178 | locus YPR025C, strain CCL1, stronger effect = lower value 0.111 | locus YPR106W, strain ISR1, stronger effect = lower value 0.132 | locus YPR111W, strain DBF20, stronger effect = lower value 0.149 | strain NNK1, stronger effect = lower value 0.104 | strain TSCII, stronger effect = lower value 0.0899
